Laboratory results from PubChem BioAssay AID463173 (ICCB-Longwood Screening Facility, Harvard Medical School, 2010).
Among all 52,000 compounds or so, about 4,300 (8.3%) were called active. Many of the other results were omitted from the sample, so actives are more common in it than they were. Unmarked numbers belong to inactive results. Rule as the data show it: active = survival mostly below about 52% (no sharp cut-off); inactive = mostly above about 56%.

What follows are compounds tested on DeltatarO mutant (assay: growth inhibition of S. aureus wild type versus tarO mutant, primary screen, teichoic acid synthesis inhibitors, RN4220, OD600 (AID 463173)). Details: OD600, 18 h, hits give low values, screened at 18.75 µg/mL (by protocol).

Structure (SMILES) | survival
CCOC(=O)CNC(=O)N1CCN(S(=O)(=O)c2ccc3c(ccn3C)c2)CC1 | 32% (active)
CCCN(C(=O)c1cc2c(s1)-c1c(C)cccc1OC2)c1ccc(OCC)cc1 | 98%
O=C(Nc1ccc(-c2nc3cc(NC(=O)c4ccc(F)cc4)ccc3o2)cc1)c1ccc(F)cc1 | 75%
Fc1ccc(N2CCN(c3ncnc4[nH]ncc34)CC2)cc1 | 95%
CCOc1ccc(-c2c(C)nn3c(C)c(C(=O)Nc4cc(C)cc(C)c4)cnc23)cc1OCC | 118%
CCOC(=O)c1ccc(NC(=O)CSc2nc3cc4ccccc4cc3[nH]2)cc1 | 65%
COc1ccc2c(c1)-c1nc(NC(=O)c3ccccc3F)sc1CC2 | 2% (active)
Cc1ccccc1Cc1c(C)nc2nc(SCC(=O)N(C)c3ccccc3)nn2c1C | 78%
CCC(Oc1ccc(F)cc1)C(=O)Nc1nc2c(s1)CCCC2 (stereo unspecified) | 83%
CCOC(=O)c1ccc(N2C(=O)c3[nH]nc(-c4ccccc4)c3C2c2ccc(CC)cc2)cc1 (stereo unspecified) | 100%
COc1ccc(NC(=O)Cc2noc3ccc(C)cc23)cc1Cl | 56% (active)
CSc1ncc(C(=O)N2CCN(c3cccc(C(F)(F)F)c3)CC2)c(C)n1 | 69%
COC(=O)Cn1nc(C)c2c(C)n(-c3ccccc3)nc2c1=O | 90%
CCOC(=O)c1sc(NC(=O)c2cc(-c3ccc(F)cc3)on2)c(C(=O)OCC)c1C | 65%
Cc1cc(C)nc(Sc2ccccc2)n1 | 76%
COc1ccc(OCC(=O)NC(Cc2c[nH]c3ccccc23)C(=O)O)cc1 (stereo unspecified) | 60%
CC(C)Cn1c(/C=C/c2ccc(F)cc2)nc2ccccc21 | -4% (active)
CCOc1ccc(CN2CCc3nc(Nc4ccc5c(c4)OCCO5)ncc3C2)cc1 | 89%
CCCSc1ncc(Cl)c(C(=O)Nc2ccc(S(=O)(=O)N3CCCCC3C)cc2)n1 (stereo unspecified) | 51%
Cc1cccc(C(=O)Nc2ccc(N3CCC(N4CCCCC4)CC3)c(C(=O)O)c2)c1 | 100%
COc1ccc(CCn2c(=O)c3cccnc3n(CC(=O)Nc3c(C)cccc3C)c2=O)cc1OC | 90%
Cc1nc(-c2ccccc2)sc1CCNC(=O)C(=O)Nc1ccc(F)c(Cl)c1 | 6% (active)
COCCn1c(=NC(=O)c2ccc3c(c2)OCCO3)sc2cc(NC(C)=O)ccc21 | 94%
Sc1ccc2oc3ccc(S)cc3c2c1 | 93%

Structure (SMILES) | survival
COc1ccc(CCNS(=O)(=O)c2ccc(N3CCCCS3(=O)=O)cc2)cc1 | 79%
NNC(=O)CNC(=O)c1cccs1 | 79%
O=C1CC(c2ccccc2)Sc2ccccc2N1Cc1ccc(F)cc1 (stereo unspecified) | -2% (active)
CCOc1ccccc1NC(=O)CN(c1cc(C)cc(C)c1)S(=O)(=O)c1c(C)nn(C)c1C | 89%
Cc1ccc(C(=O)N(Cc2ccc(N(C)C)cc2)Cc2ccco2)cc1 | 73%
Cc1ccc(NC(=O)CN2CCCN(Cc3ccccc3Cl)S2(=O)=O)c(C)c1 | 17% (active)
COc1cc(C2C(C#N)=C(N)Oc3n[nH]c(C(F)(F)F)c32)ccc1OCC(N)=O (stereo unspecified) | 72%
COc1ccc(Cl)cc1NC(=O)c1ccc(CN2C(=O)CCn3nc(C)cc32)cc1 | 66%
Cc1[nH]c2ccc(Br)cc2c1CCNC(=O)c1cc2ccccc2oc1=O | 32% (active)
CCOc1ccccc1NC(=O)C1CCCN(S(=O)(=O)c2c(C)[nH]c(=O)[nH]c2=O)C1 (stereo unspecified) | 88%
COc1cc(C2Nc3c(C)cc(C)cc3-c3cc(C)nn32)cc(OC)c1O (stereo unspecified) | 131%
CN(C(=O)c1cc(-c2ccccc2)on1)C1CCCCC1 | 91%
Cc1cc(=O)n2c([nH]c3ccccc32)c1C(=O)O | 61%
CC(=O)c1cccc(NC(=O)c2ccc(Cl)c(S(=O)(=O)N3CCOCC3)c2)c1 | 73%
COc1cc(OC)c(NC(=O)NCc2ccc3c(c2)CCN3C(C)=O)cc1Cl | 124%
Cc1cc(C)cc(-n2c(SCC(=O)N3CCCCCC3)nc3c([nH]c4ccccc43)c2=O)c1 | 94%
COc1cccc2sc(N(Cc3cccnc3)C(=O)C3CCCCC3)nc12 | 86%
Cc1cc2ccccc2n1CCNC(=O)c1ccc(Br)cc1 | 58%
Cc1nc(-n2nc(C)c(CCC(C)C)c2C)sc1C(=O)Nc1cccc(Cl)c1C | 56% (active)
Cc1ccc(O)c(NC(=O)c2cc(-c3ccccc3O)no2)c1 | 80%
COc1cccc(Nc2cc(-c3ccccc3)nc(C)n2)c1 | 37% (active)
Cc1cccc(C(=O)Nc2ccccc2OCc2cc(=O)n3cc(C)ccc3n2)c1 | 60%
CCOc1ccc(CNC(=O)CCC(=O)N2Cc3ccccc3Oc3ncccc32)cc1 | 32% (active)
CCOC(=O)c1c(NC(C)=O)c2c3c(sc2n1Cc1cc(C)ccc1C)CCCC3 | 98%

Structure (SMILES) | survival
Cc1nn(Cc2ccc(F)cc2)c(C)c1NC(=O)c1noc2c1CCc1ccccc1-2 | 63%
CCN1CCN(c2ccc(NS(=O)(=O)c3c(C)nc4sccn4c3=O)cc2Cl)CC1 | 108%
CCc1ccc(-n2nc(C)c3c(C(=O)Nc4cc(C)ccc4C)cc(C)nc32)cc1 | 60%
CCCc1nc2nc(C)c(NS(=O)(=O)c3ccc(C)c(C)c3)c(=O)n2[nH]1 | 129%
Cc1ccc(CN(Cc2ccco2)C(=O)c2cccc(C)c2)cc1 | 68%
Cc1nc(SCc2cc(=O)c3cccc(F)c3[nH]2)n[nH]1 | 94%
CCNC(=O)NC1(C(=O)N2CCC(Cc3ccccc3)CC2)CCCCC1 | 87%
O=C(Cn1nnc(-c2ccc(Cl)cc2)n1)NCc1ccc(F)cc1 | 78%
Cc1ccc(S(=O)(=O)c2nc(-c3ccc(F)cc3)oc2SCC(=O)NC2CCCCC2)cc1 | 149%
CCOC(=O)c1cnn(-c2cccc(Cl)c2)c1C1CCN(C(=O)OC(C)(C)C)CC1 | 55% (active)
COc1ccc(-c2cc(C(=O)Oc3cccc(C)c3C)c3ccccc3n2)cc1 | 31% (active)
Cc1ccc(N2CCN(c3nc4ccccc4c4nnc(C)n34)CC2)c(C)c1 | 101%
Cc1ccc(-n2nc3c(=O)n(C(C)C(=O)NCc4ccccc4C)nc(C)c3c2C)cc1 (stereo unspecified) | 94%
COc1ccc(CNC(=O)c2ccc3c(c2)N(Cc2cccc(Cl)c2)C(=O)c2ccccc2S3)c(OC)c1 | 83%
COCCNC(=O)C1CC(=O)N(c2ccc(C)cc2)C1 (stereo unspecified) | 82%
O=C(CCc1ccccc1)N/N=C/c1ccco1 | 104%
COc1ccccc1C(=O)Nc1ccc(-c2nc3ccccc3s2)c(C)c1 | 83%
CCOc1nc(NCCO)nc(NCCC2=CCCCC2)n1 | 67%
Cc1ccc(-n2c(=O)c3ccc(C(=O)NCc4ccco4)cc3n(CC(=O)Nc3ccc(C)c(F)c3)c2=O)cc1 | 84%
COc1ccc(C)cc1NC(=O)C1CCN(S(=O)(=O)c2cccc3nonc23)CC1 | 108%
CCOc1cccc2c1N[C@@H](c1ccc(C(=O)O)cc1)[C@H]1CC=C[C@@H]21 | 68%
CCC(CC)C(=O)OCc1cc(=O)n2nc(C3CCCCC3)sc2n1 | 88%
Cc1oc(-c2ccc(Cl)cc2)nc1Cn1c(=O)cc(-c2ccccc2)c2c(C)nn(C)c21 | 88%
COc1ccc(-c2noc(CN(C(=O)c3ccccc3Cl)C(C)C)n2)cc1 | 62%

Structure (SMILES) | survival
CC(C)(C)OC(=O)N1CCC(c2c(C(=O)N3CCN(c4ccccc4F)CC3)cnn2C(C)(C)C)CC1 | 68%
COc1ccc(CCNC(=O)c2ccc3nc(Cc4ccccc4)oc3c2)cc1OC | 99%
Cc1ccc(-c2nc(CCNC(=O)C(=O)Nc3c(C)cccc3C)cs2)cc1 | 8% (active)
CCn1nc(-c2ccccc2)c(-c2ccccc2)c(C(=O)Nc2nc(C)c(C(C)=O)s2)c1=O | 53%
COc1cccc(CC(=O)Nc2ccc3nc(Nc4cccc(C(F)(F)F)c4)cc(C)c3c2)c1 | 25% (active)
Nc1nn(-c2ccccc2)nc1C(=O)OCc1ccccc1 | 58% (active)
O=C1c2oc3ccccc3c(=O)c2C(c2cccc(O)c2)N1Cc1ccc(F)cc1 (stereo unspecified) | 77%
CCOc1ccc(-n2c(C)nc3cc(C(=O)NCCC4=CCCCC4)ccc32)cc1 | -4% (active)
Cc1ccc(Nc2nc3ccccc3nc2-n2nc(C)cc2C)c(Cl)c1 | 70%
Cc1ccccc1NC(=S)N1CCC(NC(=O)C(C)(C)C)CC1 | 92%
NS(=O)(=O)c1ccc(CCNC(=O)Cn2c(=O)c3cccn3c3ccc(F)cc32)cc1 | 89%
CCC1SC(NC(=O)COc2ccc(OC)cc2)=NC1=O (stereo unspecified) | 104%
C=Cc1ccc(Cn2c(=O)cc(C)c3c(C)nn(-c4ccccc4)c32)cc1 | 17% (active)
O=C(Nc1ccc(F)cc1)[C@H](Cc1ccccc1)N1Cc2ccccc2C1=O | 89%
COCCCNC(=O)C(=O)Nc1c2c(nn1-c1cccc(Cl)c1)CSC2 | 79%
Cc1cccc(NC(=O)CSc2nc(C)cc(C)c2C(=O)Nc2ccc(Cl)cc2)c1 | 44%
Cc1ccc(S(=O)(=O)N(C#N)c2nc(C)cc(C)n2)cc1 | 71%
Cc1ccc(CS(=O)(=O)c2ncc(Cl)c(C(=O)Nc3nc4ccc(F)cc4s3)n2)cc1 | 9% (active)
Fc1ccccc1Oc1ncnc2c1oc1ccccc12 | 37% (active)
COc1ccc(-c2cc(C(F)(F)F)nc(SCC(=O)NCc3ccc(F)cc3)n2)cc1 | 74%
CN(Cc1ccccc1)S(=O)(=O)c1ccc(F)c(C(=O)Nc2cc(Cl)cc(Cl)c2)c1 | 87%
Cc1ccc(CCNC(=O)CN(c2ccc(C(C)C)cc2)S(=O)(=O)c2c(C)nn(C)c2C)cc1 | 68%
CCC(Sc1nc2nccnc2c(=O)n1Cc1ccc(OC)cc1)C(=O)NC1CCCCC1 (stereo unspecified) | 104%
CCOc1ccc(NC(=O)c2cc3c(n(-c4ccc(OC)cc4)c2=O)CC(C)(C)CC3=O)cc1 | 60%
